Screens: PubChem BioAssay, National Center for Advancing Translational Sciences (NCATS)
WRN helicase inh: WRN helicase (human) inhibition; Potency, µM (titrated, usually from 114 µM), without a hit: at the highest dose activity change, negative = inhibition, actives largely listed as inhibitors; AID 651768; Q14191; 360,000 compounds, 0.46% hits; WRN helicase unwinding, fluorescent forked duplex, kinetic; note: % is set by controls: 0 for no effect and ±100 for the full control effect; nearly all actives have a fitted effect of over 55% in size
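WRN at 20 nM final was preincubated with compound for 15 min at room temperature; reaction started with 100 nM forked duplex oligonucleotide carrying fluorophore and quencher plus 2 mM ATP (final). Unwinding followed kinetically by red fluorescence (ex 525/em 598 nm).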
Pol eta inh: blocks human DNA polymerase eta activity; 390,000 compounds, 1.2% hits; Q9Y253; Potency, µM (doses to about 114 µM), for the others: at the top dose activity change, negative = inhibition, most hits filed as inhibitors; recombinant Pol eta, fluorescent DNA replication assay; note: % is set by controls: 0 for no effect and ±100 for the full control effect
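Fluorescent replication assay: 50 nM final substrate added after a 15 min room-temperature compound preincubation with 10 nM enzyme. Signal taken at 0 min and again at 10 min.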
FEN1 inh: blocks human flap endonuclease 1; 390,000 compounds, 0.35% hits; Recombinant FEN1 flap cleavage, fluorescence, 15 min; AID 588795; Potency, µM (doses to about 114 µM), without a hit: top-dose activity change, negative = inhibition, hits mostly inhibitors; note: % is set by controls: 0 for no effect and ±100 for the full control effect; nearly all actives have a fitted effect of over 65% in size
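FEN1 at 10 nM preincubated with compounds 15 min at room temperature, then flap DNA substrate added at 50 nM final. Signal read at 0 and 15 min; concentration-response fitted with four-parameter Hill equation.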
POLK inh: DNA polymerase kappa (human) inhibition; Potency, µM (series often up to 107 µM), for the others: at the top dose activity, negative = inhibition, hits mostly inhibitors; 400,000 compounds, 0.53% hits; AID 588579; Q9UBT6; purified Pol kappa, fluorescent DNA synthesis assay, 10 min; note: % is set by controls: 0 for no effect and ±100 for the full control effect
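Fluorescent qHTS in 1536-well format: enzyme (10 nM) and compound sat 15 min at room temperature before 50 nM substrate (final) was added. Signal taken at 0 and 10 min; no-enzyme buffer wells were negative controls.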
Pol beta inh: DNA polymerase beta (human) inhibition; P06746; Pol beta primer extension/strand displacement, fluorescence kinetic; Potency, µM (top dose mostly 114 µM), for inactives: at the highest dose activity change, negative = inhibition, actives largely listed as inhibitors; 340,000 compounds, 1.3% hits; note: % is set by controls: 0 for no effect and ±100 for the full control effect
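10 nM enzyme + cpd, 15 min RT; start with substrate 50 nM final; read 0 min and after 10 min RT. Corrected, normalized data; 4-parameter Hill curve fit.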
Pol iota inh: DNA polymerase iota (human) inhibition | 390,000 compounds, 1% hits | Pol iota fluorescent replication assay, 10 min | Q9UNA4 | Potency, µM (titrated, usually from 115 µM), inactives show at the top dose activity, negative = inhibition, most hits filed as inhibitors
Target sequence (Q9UNA4 whole entry, looked up): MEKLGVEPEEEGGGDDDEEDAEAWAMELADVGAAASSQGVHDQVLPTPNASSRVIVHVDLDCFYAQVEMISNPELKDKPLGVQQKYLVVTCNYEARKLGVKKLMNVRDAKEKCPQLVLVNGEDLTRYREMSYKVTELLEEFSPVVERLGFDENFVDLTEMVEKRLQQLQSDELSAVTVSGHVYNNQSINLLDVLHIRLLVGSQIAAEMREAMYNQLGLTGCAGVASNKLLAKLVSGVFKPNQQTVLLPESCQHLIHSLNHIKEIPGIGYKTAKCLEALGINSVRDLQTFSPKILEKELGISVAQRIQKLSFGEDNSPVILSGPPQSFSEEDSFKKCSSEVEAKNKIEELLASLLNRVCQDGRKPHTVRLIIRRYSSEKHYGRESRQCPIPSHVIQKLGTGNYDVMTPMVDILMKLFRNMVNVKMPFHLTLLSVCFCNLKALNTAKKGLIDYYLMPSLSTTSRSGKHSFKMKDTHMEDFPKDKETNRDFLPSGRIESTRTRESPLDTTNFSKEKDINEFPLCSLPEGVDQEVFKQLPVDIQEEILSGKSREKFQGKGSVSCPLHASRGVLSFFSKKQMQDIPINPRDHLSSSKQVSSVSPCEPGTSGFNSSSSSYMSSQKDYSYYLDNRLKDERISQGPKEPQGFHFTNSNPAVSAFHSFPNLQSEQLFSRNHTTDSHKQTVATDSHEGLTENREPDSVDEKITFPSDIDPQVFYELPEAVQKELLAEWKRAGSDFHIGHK
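Pol iota at 10 nM preincubated 15 min with compounds at room temperature; reaction started with fluorescent substrate, 50 nM final. Fluorescence read kinetically at 0 and 10 min; buffer-only wells as negative control.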
* hit, by the source's call; ? = inconclusive; nt = no result shown; [ ] = remark or other dose. Shown are actives, neighbours in structure and some others; about 2.4% of the full set was active somewhere. Calls come from the whole dose curve; as a rule, active = well fitted curve in the direction sought with a large enough effect; inconclusive = small, poorly fitted or top-dose-only effect, or another doubt; inactive = no such curve, though single readings can be large; an effect the other way counts as inactive or inconclusive. Potency is the fitted concentration of half-maximal effect.

SMILES	WRN helicase inh	Pol eta inh	FEN1 inh	POLK inh	Pol beta inh	Pol iota inh
O=C(NCCc1nc2ccccc2n1CCOc1cccc2ccccc12)C1CCCCC1	nt	nt	9%	2%	nt	1%
CN(C)c1ncc2nc(-c3ccc(F)cc3)c(=O)n(C)c2n1	nt	nt	nt	2%[60.1 µM]	nt	nt
COc1ccc(NC(=O)/C(Cl)=C(/Cl)S(=O)Cc2ccc(Cl)cc2)cn1 (configuration not stated)	22µM*	?	-4%	-6%	?	?
Cc1ccc2[nH]c(=O)c(CN(CCO)Cc3nnnn3Cc3ccco3)cc2c1	nt	nt	-17%	-7%	nt	10%
O=C(CCCCCCCC(=O)NNC(=O)Nc1ccccc1)NNC(=O)Nc1ccccc1	-34%	-29%	9%	-32%	32µM*	?
Cc1ccc(F)cc1-c1ccc(C(=O)N=C(N)N)o1	nt	nt	nt	15%[60.1 µM]	nt	nt
CC[C@H](C)[C@H](NC(=O)[C@@H](NC(=O)[C@@H](NC(=O)[C@H](CCC(=O)O)NC(=O)[C@H](CCC(=O)O)NC(=O)[C@H](CCC(=O)O)NC(=O)[C@H](C)NC(=O)[C@@H](N)CC(C)C)C(C)C)C(C)C)C(=O)N[C@@H](CCCNC(=N)N)C(=O)N[C@@H](CO)C(=O)N[C@@H](C)C(=O)N[C@@H](CC(N)=O)C(=O)N[C@@H](Cc1ccccc1)C(=O)N[C@H](C(=O)N[C@@H](CC(=O)O)C(=O)N[C@@H](CC(N)=O)C(=O)O)[C@@H](C)O	nt	nt	nt	21%[60.1 µM]	nt	nt
Cc1ccc(NC(=O)Cn2c(O)c(N=NC(=O)c3cc([N+](=O)[O-])ccc3O)c3ccccc32)cc1	nt	nt	nt	nt	-18%	nt
COc1cc(C(=O)Nc2nc(OC)c(-c3ccccc3)c(OC)n2)cc(OC)c1OC	-5%[57.1 µM]	-22%	?	7%[60.1 µM]	45µM*	?
S=C(Nc1ccc(Cl)c(Cl)c1)N1CCCC1	9%	-8%	5%	2%	-13%	38%
COc1cc(C)ccc1OCCOCCOc1cc(C)c(C)cc1Br	-14%[57.1 µM]	-12%	6%	-4%	-3%	100µM*
COc1cc(OC)cc(C(=O)NCC(=O)OCC(=O)N2c3ccccc3NC(=O)C2(C)C)c1	0%	11%	1%	-16%	?	18%
COc1ccc(-c2cc(=O)[nH][nH]2)cc1OC	4%[57.1 µM]	-17%	1%	-3%	37%	1.3µM*
CCN1/C(=C/C=C/C=C/c2sc3ccccc3[n+]2CC)Sc2ccccc21	nt	nt	32µM*	32µM*	16µM*	18µM*
CC[N+]1(C)CCC(O)(/C=C/c2ccccc2)C(C(=O)/C=C/c2ccccc2)C1 (configuration not stated)	11µM*	?	-3%	-2%	nt	?
COc1ccc(-n2c(=O)c3c4c(sc3n(Cc3cc(=O)n5c(C)cccc5n3)c2=O)CCC4)c(OC)c1	nt	?	-7%	-11%	-20%	79µM*
CN(CC(=O)Nc1ccc(Cl)cc1)C(=O)CCc1nc2sc3c(c2c(=O)[nH]1)CCCC3	-14%[11.6 µM]	?	-17%	-41%	nt	28µM*
Cc1ccc(C(=O)NCCn2cc(SCC(=O)Nc3cc(C)on3)c3ccccc32)cc1	-1%	-18%	9%	10%	2%	-15%
CCN(CC)CCCC(C)Nc1c2ccc(Cl)cc2nc2ccc(OC)cc12 (configuration not stated)	nt	?	11µM*	8.9µM*	16µM*	7.9µM*
CCC(C(=O)N1CCN(c2ccccc2F)CC1)n1nc(C)c2sc3ccccc3c2c1=O (configuration not stated)	nt	-19%	0%	-7%	-24%	-2%
CC(NC(=O)/C(C#N)=C/c1ccc(OCC(=O)O)cc1)c1ccccc1 (configuration not stated)	-4%	18µM*	24%	-17%	-13%	?
CCOc1ccc(C2C3=C(CCCC3=O)Nc3ccc4ncccc4c32)cc1 (configuration not stated)	-11%	-8%	0%	-26%	-2%	5%
COc1ccc(C(=O)C[n+]2cccc(Br)c2)cc1	?	-6%	2%	-8%	-2%	8%[58.9 µM]
O=S1(=O)Nc2c(cc(Cl)c3ccc(Cl)nc23)-c2ccccc21	nt	nt	?	79µM*	nt	?
CC(=O)c1ccc(-c2ccc(C3C4C=CCCC4(C)C(=O)N3Cc3ccccc3)c(F)c2)cc1 (configuration not stated)	nt	nt	4%	-4%	nt	25%
SMILES	WRN helicase inh	Pol eta inh	FEN1 inh	POLK inh	Pol beta inh	Pol iota inh
N#CCCN(Cc1ccccc1)C(=O)c1cccs1	2%	-21%	12%	-2%	0.16µM*	50%
O=c1cc(O)c2ccc(O)cc2o1	-4%	3%	4%	-13%	2%	10%
Cc1ccn2c(=O)nc(SCC(=O)Nc3ccc4c(c3)OCCO4)nc2c1	-4%[11.6 µM]	?	4%	-11%	nt	56µM*
COc1cccc(NC(=O)C(Cc2ccccc2)NS(=O)(=O)c2ccc3c(c2)oc(=O)n3C)c1 (configuration not stated)	nt	-15%	-16%	-3%	23%	2%
COc1ccc2[nH]cc(CCNc3ncnc4ccc(-c5cccnc5)cc34)c2c1	nt	nt	nt	0%[60.1 µM]	nt	nt
Cn1cnc2c(ncn2[C@@H]2O[C@H](CO)[C@@H](O)[C@H]2O)c1=N	nt	nt	nt	-2%[19.4 µM]	nt	nt
Cc1ccc(-c2csc(NC(=O)c3ccc(C)o3)n2)cc1	-18%	-21%	-19%	-23%	-29%	13%
CCOC(=O)/C(C#N)=C/c1cccn1-c1ccc(Cl)cc1	-3%	-20%	8%	2%	-7%	84%
CCN(c1ccccc1)S(=O)(=O)c1ccc2[nH]cc(C(=O)NCc3ccc(C)cc3)c(=O)c2c1	nt	?	2%	-8%[60.1 µM]	?	89µM*
CCOc1ccc(/C=C/c2ccnc3ccccc23)cc1OCC	nt	nt	-24%	-10%	nt	?
Cc1sc2ncnc(N3CCN(Cc4ccccc4)CC3)c2c1-c1ccccc1	3%[11.6 µM]	-23%	-24%	?	-1%	89µM*
CCOC(=O)CCCC(=O)N1CCN(/[N+]([O-])=N/Oc2ccc([N+](=O)[O-])cc2[N+](=O)[O-])CC1	nt	nt	5%	5%	nt	?
CCOC(=O)C(C)Sc1nnc2ccc3ccccc3n12 (configuration not stated)	nt	-23%	-5%	3%	8%	16%
Cc1ccc(O)c(NC(=O)c2ccccc2-c2ccccc2C(=O)O)c1	?	-7%	-1%	-5%	-1%	8%
Cc1nc2c(C(=O)N3CCN(c4ccccn4)CC3)cnn2c(C)c1Cc1cccc(Cl)c1	0%	-18%	-16%	-8%	3%	89µM*
COCCSc1ccccc1C(=O)Nc1ccc(Cl)cc1	-7%[11.6 µM]	-7%	0%	-1%	0%	10µM*
COc1ccc(C(=O)Nc2ccccc2-c2nc3ccccc3s2)c(OC)c1	nt	-22%	0%	-8%[60.1 µM]	-14%	2%
Cc1ccc(C2=CC(c3ccccc3F)n3c(nc4ccccc43)N2)cc1C (configuration not stated)	nt	-15%	-10%	-16%[60.1 µM]	13%	-3%
CCCCNC(=O)c1cc2cccc([N+](=O)[O-])c2[nH]1	-4%	-5%	-7%	1%	2%	59%
Cn1c(=O)n(-c2ccc(C(C)(C)C#N)cc2)c2c3cc(-c4cnc5ccccc5c4)ccc3ncc21	nt	nt	-2%[229 µM]	-13%[229 µM]	nt	18%[229 µM]
CCCn1nnc(NC(=S)NC(=O)/C=C/c2ccco2)n1	?	?	?	50µM*	?	?
Nn1c(SCC(=O)NCCN2C(=O)CSC2=O)nnc1-c1ccc(OC(F)F)cc1	4%	-5%	-1%	-16%	nt	-4%
Cc1ccc(NC(=O)CN2C(=O)S/C(=C\c3cc(C)n(-c4cccc(C(=O)O)c4)c3C)C2=O)cc1	?	56µM*	-18%	-7%	45µM*	?
